Most compounds without a hit are left out; they make up all but 2% or so of the library.
MCL1-BIM inh = inhibitors of human MCL1 binding to BIM-BH3 peptide; Q07820; GST-MCL1 / FITC-Bim-BH3 fluorescence polarization; AID 2057; actives 0.68% (n = 320,000); inhibition, % at 10.9 µM;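 active means inhibition above the mean inhibition of all tested compounds plus 3 SD, set per campaign, cut at about 40% in these data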;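 further: 0% = DMSO wells and 100% = unlabeled Bim-BH3 peptide control; higher means more loss of mP so more displacement of Bim peptide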
Mcl1-Noxa inh = disrupts binding of human Mcl-1 to Noxa peptide; actives 1.5% (n = 220,000); inhibition, % at 21.7 µM; TR-FRET Mcl-1/Noxa peptide binding, 2 h;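 active means compounds that cut the protein-peptide binding signal by more than 50% relative to plate controls in a single-dose test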;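 further: His-tagged Mcl-1 with rhodamine Noxa BH3 peptide and terbium anti-His antibody; 0% = Mcl-1 plus Noxa peptide wells and 100% = peptide-only wells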
Mcl-1 Bim block = human Bim-Mcl-1 interaction inhibition; inhibition, % at 10 µM; actives 0.1% (n = 190,000); AID 1009; Q07820; Bead-based flow cytometry, Bim peptide-Mcl-1 binding; in the data active means inhibition above about 40%;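 further: 0% = no compound tracer wells and 100% = peptide blocker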
Mcl1 Bid PPI = Mcl-1/Bid interaction inhibition. Q07820. AID 1021. TR-FRET Mcl-1/Bid-Dy647 peptide binding, 1536-well. actives 0.97% (n = 220,000). inhibition, % at 21.7 µM;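 active means compounds that cut the binding signal by more than half at the single screening dose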;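 further: His-tagged Mcl-1 with europium anti-His antibody binding Bid BH3 peptide; 0% = Mcl-1 plus peptide wells and 100% = peptide-only wells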
Bcl-xL conf = counter-screen for MCL1 inhibitors: confirmation of human Bcl-xL inhibitors; shares compounds with MCL1-BIM inh; GST-Bcl-xL / FITC-Bim BH3 peptide FP binding; inhibition, % at 10.9 µM; actives 54% (n = 1,700); AID 2166;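 active means inhibition above a cutoff equal to the mean inhibition of all tested compounds plus 3 SD, cut at about 30% in these data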;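 further: 0% = DMSO wells and 100% = unlabeled Bim BH3 control peptide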
Target sequence (Q07817 whole entry, looked up): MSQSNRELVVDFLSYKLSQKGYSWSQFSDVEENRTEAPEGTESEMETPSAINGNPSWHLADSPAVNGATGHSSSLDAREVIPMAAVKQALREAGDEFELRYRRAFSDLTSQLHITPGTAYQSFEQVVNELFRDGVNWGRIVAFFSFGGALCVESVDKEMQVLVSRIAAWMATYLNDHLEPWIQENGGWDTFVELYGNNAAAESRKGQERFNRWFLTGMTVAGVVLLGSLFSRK
MCL1 inh confirm = confirmation of human MCL1 and BIM-BH3 interaction inhibitors; shares compounds with MCL1-BIM inh; GST-MCL1 / FITC-Bim-BH3 fluorescence polarization; inhibition, % at 10.9 µM; actives 61% (n = 1,700);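 active means inhibition above the average of all tested compounds plus 3 SD, cut at about 40% in these data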;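 further: 0% = DMSO wells and 100% = unlabeled Bim-BH3 control peptide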
* = called active by the depositor; nt = no result given; + = active, no number.

SMILES	MCL1-BIM inh	Mcl1-Noxa inh	Mcl-1 Bim block	Mcl1 Bid PPI	Bcl-xL conf	MCL1 inh confirm
CC(=O)Oc1ccc2c(=O)c(Oc3ccccc3)coc2c1OC(C)=O	49.9*	25.6	0.0	-103.9	20.2	39.5
N#Cc1ccccc1COc1cccc2c1CCCC2O (stereo unspecified)	3.4	nt	nt	nt	nt	nt
CC1CCN(C(=O)COC(=O)CSc2ccc(C(N)=O)cc2[N+](=O)[O-])CC1	0.8	nt	nt	nt	nt	nt
CN1CCN(C(c2ccc(Br)cc2)c2cc(Cl)c3cccnc3c2O)CC1 (stereo unspecified)	40.1*	nt	nt	nt	46.5*	106.1*
N#CC1=C(N)C2=CCCC[C@H]2[C@H](c2cccc(F)c2)C1(C#N)C#N	45.0*	24.4	-7.0	-55.7	24.0	24.7
COc1ccc(Nc2nc(N3CCCC3)c3ccccc3n2)cc1	2.0	50.2	1.0	-33.3	nt	nt
NS(=O)(=O)c1ccc(CNC(=O)c2cc(-c3cccnc3)nc3ccc(Br)cc23)cc1	51.0*	nt	nt	nt	4.9	-3.3
COC(=O)C1(c2ccccc2)NC(c2ccc(O)cc2)C2C(=O)N(c3ccc4c(c3)OCO4)C(=O)C21 (stereo unspecified)	6.2	-1.2	nt	-12.3	nt	nt
CC[C@@]1(O)C(=O)OCc2c1cc1n(c2=O)Cc2cc3c(CN(C)C)c(O)ccc3nc2-1	+	nt	nt	nt	+	+
CCCCC1=CC2=C(c3ccco3)C(=O)C(C)(OC(=O)c3ccc(OC)cc3)C(=O)C2=CN1Cc1ccc(OC)cc1 (stereo unspecified)	nt	17.2	nt	-90.8	nt	nt
O=C1c2cccc3cc([N+](=O)[O-])cc(c23)C(=O)N1/N=C/c1ccc(O)cc1O	61.2*	89.6*	nt	97.8*	27.4	30.7
S=C(NCc1ccco1)NCC(c1ccco1)N1CCCCC1 (stereo unspecified)	5.2	15.0	0.0	-10.8	nt	nt
COC(=O)N/N=C/c1cc(C)n(-c2ccccc2)c1C	-1.0	20.7	2.0	-40.4	nt	nt
COc1ccc(C(C)NC(=O)c2ccncc2)cc1 (stereo unspecified)	5.6	nt	nt	nt	nt	nt
N#CC1=C(N)Oc2cc(N)ccc2C1c1ccc(F)cc1F (stereo unspecified)	54.2*	nt	nt	nt	23.1	22.8
COc1ccc(CC2SC(N)=NC2=O)cc1 (stereo unspecified)	0.3	nt	nt	nt	nt	nt
COc1ccc(C2=CC3=C(Br)C(=O)C(C)(OC(=O)c4ccco4)C(=O)C3=CO2)cc1 (stereo unspecified)	54.2*	62.6*	nt	-7.7	34.8*	76.4*
Cc1cccc(C(=O)N=c2c(C#N)cc3c(=O)n4cccc(C)c4nc3n2Cc2ccco2)c1	64.3*	86.1*	0.0	0.1	38.4*	31.8
COC(=O)N/N=C/c1ccc([N+](=O)[O-])s1	-0.1	11.2	-5.0	-1.1	nt	nt
Oc1c(C=Nc2cccc3cccnc23)sc2ccccc12	128.2*	-10.1	-9.0	48.7	36.7*	99.0*
N#Cc1ccc(CN2CCN(C(=O)Cn3nc(C(N)=O)c4ccccc4c3=O)CC2)cc1	-18.6	nt	nt	nt	nt	nt
O=S(=O)(c1ccc(-c2nnco2)cc1)N1CCCCC1	-5.8	nt	nt	nt	nt	nt
CCCn1c(SCC(=O)NC2CCCC2)nc2c1c(=O)n(C)c(=O)n2C	-2.4	nt	nt	nt	nt	nt
CSc1ccc(C2C(C(=O)c3ccco3)=C(O)C(=O)N2c2nnc(SC)s2)cc1 (stereo unspecified)	92.8*	nt	nt	nt	142.6*	167.7*
CCN(C(=O)CN1CCN(S(=O)(=O)c2ccccc2C(F)(F)F)CC1)c1c(N)n(Cc2ccccc2)c(=O)[nH]c1=O	11.5	16.9	-2.0	-36.9	nt	nt
SMILES	MCL1-BIM inh	Mcl1-Noxa inh	Mcl-1 Bim block	Mcl1 Bid PPI	Bcl-xL conf	MCL1 inh confirm
Cc1ccc(-c2c3c([nH]c(=S)c2C#N)CCCC3)o1	43.1*	74.4*	2.0	-25.6	25.4	19.7
CC(C)C(C)NC(=O)CN1C(=O)NC(c2ccccc2)(c2ccccc2)C1=O (stereo unspecified)	1.6	nt	nt	nt	nt	nt
O=C(CNC(=O)/C=C/c1ccco1)N=Nc1c(O)[nH]c2ccccc12	41.8*	nt	nt	nt	28.3	56.9*
CCOc1ccc2nc(NC(=O)c3ccccn3)sc2c1	55.8*	-87.2	nt	-117.2	-1.6	-3.5
CCOc1ccc(NC(=O)NCC2CCN(c3ccc(OC)cc3)C2)cc1 (stereo unspecified)	7.7	-7.0	-4.0	-9.6	nt	nt
Cc1cccc(NC(=O)CN(C)C(=O)C2CC2)c1C	4.0	nt	nt	nt	nt	nt
O=C(O)COc1c(-c2ccccc2)oc2ccccc2c1=O	4.0	3.9	-1.0	11.1	nt	nt
CC(C)C1OC2(C)OC(=N)C1(C#N)C(C#N)(C#N)C2c1ccccc1 (stereo unspecified)	102.9*	17.0	-7.0	-24.8	31.9*	47.5*
Cc1nc2ccccc2c2oc(C(=O)N3CCN(c4ccc([N+](=O)[O-])cc4)CC3)cc12	3.3	nt	nt	nt	nt	nt
CN(C)CCCN1C(=O)c2cccc3c([N+](=O)[O-])ccc(c23)C1=O	77.1*	14.4	0.0	-5.7	91.9*	124.9*

From PubChem BioAssay
